This passage reports Potency, outcome and max activation results from PubChem BioAssay (Tox21).

A number with no mark means an inactive call. Activity calls are given as the source filed them. Unless noted, calls follow the shape of the dose curve; as a rule, active = well fitted curve in the direction sought with a large enough effect in the repeat runs; inconclusive = weak or mixed curves; inactive = no such curve, though single readings can be large; an effect the other way counts as inactive or inconclusive.

Assay [1] in a line: qHTS assay for small molecule agonists of the p53 signaling pathway - cell viability (AID 651633; calls by dose curve;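 also: p53RE-bla HCT reporter cells with a stable beta-lactamase p53 reporter; series mostly up to about 83 µM; nearly all actives have a fitted effect of over 30% in size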). The method in brief: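 p53RE-bla cells, seeded at 4,000 per well and rested 5 h at 37 C/5% CO2, received compounds in DMSO for 16 h at 37 C. CellTiter-Glo was then added, and luminescence was read after 30 min at room temperature to gauge cytotoxicity.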
For orientation: In qHTS, concentration-response curves come from the screen itself.

Assay [2] can be described thus: qHTS assay to test for compound auto fluorescence at 460 nm (blue) in HEK293 cells (AID 720678). The procedure, abridged: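 Blue-channel (Ex/Em 405/460 nm) intensity measured in HEK293 cultures after overnight compound exposure at 37C; signal expressed relative to triamterene. Cells plated 2,000 per well in 10% dialyzed FBS medium and allowed 4-5 hr to attach.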
The nature of assay [3]: qHTS assay to test for compound auto fluorescence at 590 nm (red) in HEK293 cells (AID 720679). The procedure, abridged: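 Red-channel autofluorescence (Ex/Em 540/590 nm; Rose Bengal sodium reference) was measured after overnight 37C, 5% CO2 exposure of attached HEK293 cells, 2,000 per well in medium with 10% dialyzed FBS.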
A short description of assay [4]: qHTS assay to test for compound auto fluorescence at 535 nm (green) in HEK293 cells (AID 720680). Also: potency is read from the fitted curve at half-maximal effect.
The target in assay [5] is Glucocorticoid receptor (Homo sapiens) (UniProt P04150). Description: qHTS assay to identify small molecule agonists of the glucocorticoid receptor (GR) signaling pathway (AID 720691; active = well fitted activation curve with a large enough effect in the signal ratio in the repeat runs, not every such curve was filed as active; inconclusive = weak or mixed curves, or effect the other way; inactive = no such curve, though single readings can be large or run the other way; the % refers to the signal ratio; also: potency is read from the fitted curve at half-maximal effect). The method in brief: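 Compounds in DMSO, alongside positive controls, were added to GR-bla HeLa reporter cells and incubated 18 h at 37 C; GRE-driven beta-lactamase was detected by fluorescence after 2 h with FRET substrate at room temperature.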
Sequence of Glucocorticoid receptor (Homo sapiens) (P04150 whole entry, looked up): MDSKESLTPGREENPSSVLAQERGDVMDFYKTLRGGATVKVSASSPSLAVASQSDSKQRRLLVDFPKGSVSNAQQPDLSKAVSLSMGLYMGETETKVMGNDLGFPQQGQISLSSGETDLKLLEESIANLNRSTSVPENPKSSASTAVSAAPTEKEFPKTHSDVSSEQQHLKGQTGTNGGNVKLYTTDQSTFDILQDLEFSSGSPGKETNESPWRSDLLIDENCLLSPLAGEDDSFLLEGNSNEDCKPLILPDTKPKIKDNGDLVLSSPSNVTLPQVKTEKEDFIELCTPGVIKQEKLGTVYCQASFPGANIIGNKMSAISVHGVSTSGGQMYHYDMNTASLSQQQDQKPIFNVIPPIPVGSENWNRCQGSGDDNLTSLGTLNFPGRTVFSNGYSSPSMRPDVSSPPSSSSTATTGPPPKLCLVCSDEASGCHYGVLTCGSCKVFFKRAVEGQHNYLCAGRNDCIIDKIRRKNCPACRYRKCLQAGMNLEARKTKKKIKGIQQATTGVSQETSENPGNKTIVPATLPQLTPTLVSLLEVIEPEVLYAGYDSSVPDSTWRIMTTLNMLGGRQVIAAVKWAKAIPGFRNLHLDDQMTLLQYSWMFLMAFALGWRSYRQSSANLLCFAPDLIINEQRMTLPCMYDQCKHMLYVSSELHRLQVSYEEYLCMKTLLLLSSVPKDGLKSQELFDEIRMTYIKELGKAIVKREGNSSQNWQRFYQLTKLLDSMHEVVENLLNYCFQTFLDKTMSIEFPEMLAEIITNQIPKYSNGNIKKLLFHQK

Assay [6] can be described thus: qHTS assay for identifying genotoxic compounds that show differential cytotoxicity against isogenic chicken DT40 cell lines with known DNA damage response pathways - wild type cell line (AID 743012). Also: nearly all actives have a fitted effect of over 60% in size. Also: potency is read from the fitted curve at half-maximal effect. The procedure, abridged: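 Viability of DNA repair-proficient chicken DT40 cells was assessed by CellTiter-Glo luminescence following 40 h compound exposure at 37 C/5% CO2.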

Assay [7] is described as follows: qHTS assay for identifying genotoxic compounds that show differential cytotoxicity against isogenic chicken DT40 cell lines with known DNA damage response pathways - Rev3 mutant cell line (AID 743014). Also: nearly all actives have a fitted effect of over 55% in size. Also: potency is read from the fitted curve at half-maximal effect.
Assay [8] in a line: qHTS assay to identify small molecule antagonists of the androgen receptor (AR) signaling pathway - cell viability counter screen (AID 743033; also: nearly all actives have a fitted effect of over 45% in size).
The nature of assay [9]: qHTS assay to identify small molecule antagonists of the androgen receptor (AR) signaling pathway using the MDA cell line - cell viability counter screen (AID 743041; also: nearly all actives have a fitted effect of over 45% in size). The method in brief: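 In this qHTS counter assay, fluorescence intensity after CellTiter-Fluor addition indicated viability of MDA-kb2 AR-luc cells given compounds and R1881 for 16 h at 37C.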
A short description of assay [10]: qHTS assay to identify small molecule antagonists of the thyroid receptor (TR) signaling pathway - cell viability counter screen (AID 743064). Also: nearly all actives have a fitted effect of over 50% in size. The procedure, abridged: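 Counter screen for cytotoxicity: compound plus T3 (1 nM final) on GH3.TRE-Luc cells, 23.5 h at 37 °C, then fluorescence viability readout with CellTiter-Fluor.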
In assay [11] the target is Estrogen receptor (Homo sapiens) (UniProt P03372). Kind of assay: qHTS assay to identify small molecule agonists of the estrogen receptor alpha (ER-alpha) signaling pathway (AID 743075; calls by dose curve;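 also: HEK293 GripTite cells with ER-alpha and UAS-driven beta-lactamase reporter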).
Sequence of Estrogen receptor (Homo sapiens) (P03372 whole entry, looked up): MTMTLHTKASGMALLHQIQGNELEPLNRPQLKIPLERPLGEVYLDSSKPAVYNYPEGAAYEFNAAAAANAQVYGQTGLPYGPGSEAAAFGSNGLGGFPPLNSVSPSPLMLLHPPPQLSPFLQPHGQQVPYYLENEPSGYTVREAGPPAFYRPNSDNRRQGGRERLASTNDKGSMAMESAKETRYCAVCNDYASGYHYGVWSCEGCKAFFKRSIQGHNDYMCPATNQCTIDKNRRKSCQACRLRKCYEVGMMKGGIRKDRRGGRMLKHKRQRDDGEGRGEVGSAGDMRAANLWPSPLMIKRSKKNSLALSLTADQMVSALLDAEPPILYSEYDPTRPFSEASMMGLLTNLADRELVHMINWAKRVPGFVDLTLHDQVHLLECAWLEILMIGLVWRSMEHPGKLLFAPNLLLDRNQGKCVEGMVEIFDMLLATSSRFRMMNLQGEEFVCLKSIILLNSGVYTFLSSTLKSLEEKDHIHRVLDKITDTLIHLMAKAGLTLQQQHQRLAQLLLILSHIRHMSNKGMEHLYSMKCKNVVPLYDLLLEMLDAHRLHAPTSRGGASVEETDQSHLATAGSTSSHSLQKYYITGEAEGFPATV
The target is the same in assay [12]. Description: qHTS assay to identify small molecule agonists of the estrogen receptor alpha (ER-alpha) signaling pathway using the BG1 cell line (AID 743079). Also: nearly all actives have a fitted effect of over 20% in size. Also: potency is read from the fitted curve at half-maximal effect.
The nature of assay [13]: qHTS assay to identify small molecule that activate the aryl hydrocarbon receptor (AhR) signaling pathway - cell viability counter screen (AID 743086).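 Also: HepG2 liver cells carrying the AhR DRE luciferase reporter; series mostly up to about 70 µM; nearly all actives have a fitted effect of over 45% in size.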 The method in brief:
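HepG2-AhR-luc (HG2L7.5c1) cells, 4000/well, were preincubated 5 h at 37C, exposed to compound in qHTS format for 24 hr at 37C, then given CellTiter-Fluor for 30 min; viability was read as fluorescence in the reporter wells.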

The target of assay [14] is Peroxisome proliferator-activated receptor gamma (Homo sapiens) (UniProt P37231). Kind of assay: qHTS assay to identify small molecule agonists of the peroxisome proliferator-activated receptor gamma (PPARg) signaling pathway (AID 743094; active = well fitted activation curve with a large enough effect in the signal ratio in the repeat runs, not every such curve was filed as active; inconclusive = weak or mixed curves, or effect the other way; inactive = no such curve, though single readings can be large or run the other way; the % refers to the signal ratio). The procedure, abridged:
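Agonism was assessed in a beta-lactamase reporter system, HEK293H cells with a stably integrated UAS-bla construct under PPARg control; the 17 h treatment at 37C preceded a 1 h room-temperature FRET substrate read.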

For assay [15], the target named is Nuclear receptor subfamily 1 group I member 2 (Rattus norvegicus) (UniProt Q9R1A7). Description: Rat pregnane X receptor (rPXR) activation by small molecules, qHTS assay (AID 1346983). Also: nearly all actives have a fitted effect of over 20% in size. The note with it: rPXR luciferase reporter cells, One-Glo luminescence, 24 h; max activation: stronger effect = higher value. The procedure, abridged:
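Cell-based rPXR luciferase reporter assay, 2,000 cells per well, rested 5hr at 37 C before compound addition in DMSO, then 24 hr at 37 C. One-Glo reagent was added and luminescence read after 30 min at room temperature.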

For assay [16], the target named is Nuclear receptor subfamily 1 group I member 2 (Homo sapiens) (UniProt O75469). Description: CYP3A4 induction through human pregnane X receptor (PXR) by small molecules, qHTS assay (AID 1346984). Also: nearly all actives have a fitted effect of over 40% in size. The procedure, abridged: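 Cells (DPX-2; HepG2 with PXR element plus CYP3A4-promoter luciferase) settled 5hr, then were treated 24hr at 37C. A 3hr, 3uM-final Luciferin-IPA step preceded luminescence measurement with One-Glo.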

For assay [17] the target is unchanged. Description: Human pregnane X receptor (PXR) activation by small molecules, qHTS assay (AID 1346985). Also: nearly all actives have a fitted effect of over 40% in size. Also: potency is read from the fitted curve at half-maximal effect. The method in brief: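 DPX-2 cells (HepG2 co-transfected with a PXR response element and a CYP3A4-promoter luciferase construct) were seeded at 2,000 per well, rested 5 hr at 37C, then exposed to DMSO-dissolved compounds for 24 hr. Activation was read as luciferase luminescence.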

The nature of assay [18]: qHTS assay for small molecule agonists of the p53 signaling pathway (AID 651631; calls by dose curve; also: nearly all actives have a fitted effect of over 15% in size). The method in brief: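 Stably transfected HCT-116 cells (beta-lactamase behind p53 response elements) get compounds after a 5 h settling period; 16 h later at 37 °C, FRET substrate is loaded and fluorescence read after 2 h.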
Assay [19] can be described thus: qHTS assay to test for compound auto fluorescence at 590 nm (red) in HepG2 cell free culture (AID 720684). The procedure, abridged: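 Ex 540 / Em 590 nm read of compound in cell-free MEM (10% FBS). Rose Bengal sodium reference.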
Assay [20] can be described thus: qHTS assay to identify small molecule antagonists of the estrogen receptor alpha (ER-alpha) signaling pathway using the BG1 cell line (AID 743080; calls by dose curve;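 also: BG1 cells stimulated with 17beta-estradiol alongside compound; series mostly up to about 70 µM; nearly all actives have a fitted effect of over 25% in size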). The method in brief:
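Luciferase inhibition measured with ONE-Glo after 30 min at RT in BG1Luc4E2 cells given test compounds and 17beta-estradiol for 21.5 h at 37 C; CellTiter-Fluor viability read in the same wells beforehand.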
% is scaled to controls: 0 for no effect and ±100 for the full control effect; tags tell the direction and shape of the fitted curve or compound fluorescence and quenching.

Sequence of Nuclear receptor subfamily 1 group I member 2 (Rattus norvegicus) (Q9R1A7 whole entry, looked up): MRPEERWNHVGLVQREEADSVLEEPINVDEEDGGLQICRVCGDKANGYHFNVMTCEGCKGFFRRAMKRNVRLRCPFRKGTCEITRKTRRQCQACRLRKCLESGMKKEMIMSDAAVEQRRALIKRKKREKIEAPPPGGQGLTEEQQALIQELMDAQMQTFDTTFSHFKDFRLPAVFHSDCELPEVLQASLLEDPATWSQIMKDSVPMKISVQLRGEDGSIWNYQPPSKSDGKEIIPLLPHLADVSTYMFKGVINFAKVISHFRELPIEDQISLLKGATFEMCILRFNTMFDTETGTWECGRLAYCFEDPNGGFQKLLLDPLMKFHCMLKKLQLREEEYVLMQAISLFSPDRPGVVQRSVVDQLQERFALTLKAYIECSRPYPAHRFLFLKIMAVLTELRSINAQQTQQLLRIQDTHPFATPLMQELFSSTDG
Sequence of Peroxisome proliferator-activated receptor gamma (Homo sapiens) (P37231 whole entry, looked up): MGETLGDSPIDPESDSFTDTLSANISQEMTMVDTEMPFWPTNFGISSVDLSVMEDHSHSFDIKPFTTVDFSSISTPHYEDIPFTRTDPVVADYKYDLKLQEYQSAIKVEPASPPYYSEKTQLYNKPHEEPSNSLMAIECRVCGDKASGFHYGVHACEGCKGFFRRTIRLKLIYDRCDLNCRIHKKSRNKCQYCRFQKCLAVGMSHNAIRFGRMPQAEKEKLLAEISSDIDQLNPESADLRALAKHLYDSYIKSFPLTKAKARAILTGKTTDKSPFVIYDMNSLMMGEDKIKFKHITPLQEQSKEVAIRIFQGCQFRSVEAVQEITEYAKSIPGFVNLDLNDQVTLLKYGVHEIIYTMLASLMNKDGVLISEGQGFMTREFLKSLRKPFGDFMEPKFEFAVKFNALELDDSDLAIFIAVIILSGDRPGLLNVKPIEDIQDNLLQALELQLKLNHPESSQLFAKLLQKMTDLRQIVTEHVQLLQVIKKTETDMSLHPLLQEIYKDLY

As to `CCCC(=O)OC(C(Cl)(Cl)Cl)P(=O)(OC)OC` (configuration not stated), the Potency result in [1], in assay [2], in [4], in assay [5], in [6] and in [7] was “inactive” each time. Also, the Potency result in [8], in assay [9], in [10], in assay [11], in assay [13] and in assay [14] was “inactive” each time. In addition, the Potency result in assay [16] and in assay [17] was “inactive” in each case. The call in assay [3] was inactive. For the same compound, in [12], the Potency was 26.6 µM (active). Moreover, in [15], the max activation is 0.574%.
For `CC(=O)[C@@]1(O)CC[C@H]2[C@@H]3CCC4=CC(=O)CC[C@]4(C)C3(F)[C@@H](O)C[C@@]21C` (some centres not stated), the Potency entry in [18], in [1], in assay [4], in assay [6], in assay [8] and in [9] was “inactive” in each case. In addition, the Potency result in assay [10], in [11], in assay [12], in [13] and in [14] was “inactive” each time. The compound was called inactive in assay [3] and in assay [19]. Also, the Potency in [5] is 0.19 µM [inconclusive] (active).
For `CN(C)CCCCCCN(C)C` (tested in a mixture with another compound), the Potency result in assay [1], in assay [2], in assay [4], in [5], in [7] and in assay [8] was “inactive” in each case. The Potency result in assay [9], in assay [10] and in assay [13] was “inactive” each time. In addition, the result in assay [3] and in assay [19] was inactive. Besides, the max activation in assay [15] was -5.32%.
On to `CCN(CC)C(=O)N[C@H]1C[C@@H]2c3cccc4[nH]cc(c34)C[C@H]2N(C)C1`, for which the Potency entry in [18], in [1], in assay [4], in [8], in assay [9] and in [10] was “inactive” in each case. For the same compound, the Potency entry in assay [13] and in assay [14] was “inactive” each time. Moreover, the call in [3] was inactive. Moreover, the Potency in [6] was 29.8 µM (active); in [17], 25.1 µM (active). In addition, the max activation in assay [15] is -1.74%.
As for `Oc1ccc2c3c1O[C@H]1[C@@H](O)CC[C@@]4(O)[C@@H](C2)N(CC2CCC2)CC[C@]314`, the Potency result in [1], in assay [2], in assay [4], in assay [5], in assay [6] and in assay [7] was “inactive” throughout. In addition, the Potency result in assay [8], in assay [10], in assay [11], in [12], in [14] and in [17] was “inactive” in each case. For the same compound, the result in assay [3] and in [19] was inactive. Further, the max activation in assay [15] is -0.605%.
Take `c1ccc2c(c1)Sc1ccccc1N2C[C@@H]1CN2CCC1CC2`: the Potency result in [18], in [1], in [2], in assay [5], in assay [7] and in [8] was “inactive” throughout. The Potency result in [9], in [13] and in assay [14] was “inactive” each time. Moreover, in assay [19], the result was inactive.
On to `O=C1OC2(c3cc(Br)c(O)cc3Oc3c2cc(Br)c(O)[c]3[Hg])c2ccccc21` (configuration not stated), for which the Potency result in assay [18], in [1], in assay [2], in assay [5], in assay [8] and in assay [9] was “inactive” throughout. For the same compound, the Potency entry in assay [10], in assay [11], in assay [12], in [20], in assay [13] and in assay [14] was “inactive” throughout. The Potency entry in assay [16] and in [17] was “inactive” in each case. The Potency in [4] is 10 µM [fluorescent] (active); in assay [6] it was 10.1 µM (active); in assay [7] it was 11.4 µM (active).
